Screens as filed in PubChem.
ALR H2O2 inh – inhibitors of human sulfhydryl oxidase ALR | purified ALR, DTT oxidation, H2O2 HRP-luminol luminescence | inhibition, % (no concentration beside the values) | P55789 | 290,000 compounds, 3.8% hits | AID 485317;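 active means mean replicate inhibition above about 79%, with every replicate also reaching it, limit read from the data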
Target sequence (P55789 whole entry, looked up): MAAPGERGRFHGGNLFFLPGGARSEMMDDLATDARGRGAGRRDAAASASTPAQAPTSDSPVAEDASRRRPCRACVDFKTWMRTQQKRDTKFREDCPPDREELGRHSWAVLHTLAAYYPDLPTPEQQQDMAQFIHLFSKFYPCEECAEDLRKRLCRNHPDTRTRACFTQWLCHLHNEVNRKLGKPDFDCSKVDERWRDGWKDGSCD
Mot1-301 SUMO – SUMOylation pathway inhibition by Mot1-301 growth rescue; S. cerevisiae Mot1-301 growth rescue, ATP luminescence, 38.5C; percent above DMSO median, 100 means doubled; growth rescue, % at 18.8 µM; 320,000 compounds, 1% hits; AID 2716;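 active means every valid replicate shows activation above 250% relative to neutral control wells; inactive means the rest, any valid replicate at or below 250%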
AI-2 QS mod – Vibrio harveyi AI-2 quorum sensing modulation; Vibrio harveyi JMH597 AI-2 luminescence/OD600 ratio, 9 h; stronger effect = lower value; strain lacks LuxN and CqsS sensors; 0 = neutral-control median; activity change, % at 7.5 µM; 300,000 compounds, 0.4% hits; AID 2094; in the data active means activity change below about -75%, passing the limit was not always enough;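 further: luminescence divided by OD600 gain over 9 h not by final OD600 alone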
HIF act – HIF pathway transcriptional activation; U2OS HRE-luciferase reporter, luminescence; normalized: DMSO 0%, desferrioxamine 100%; activation, % at 7.5 µM (by protocol); 300,000 compounds, 0.32% hits;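 active means mean activation of at least 10% of the iron chelator positive control signal, with at least half of replicates also reaching 10%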
Mot1 SUMO dose – yeast SUMO pathway inhibition in dose response. growth activity, percent, % at 42 µM. S. cerevisiae Mot1-301 galactose growth, ATP luminescence, 24 h; -100 = growth of slx-deleted rescue strain. 2,300 tested, under 10 active. shares compounds with Mot1-301 SUMO. AID 493004;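 active means Signal drops as the depositor expects, and the fitted half-maximal dose is no more than ten times the top valid tested dose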;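 further: more negative values mean stronger growth rescue toward the control strain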
Numbers stand for hits; n = inactive; x = no result shown; + = active, no number. Compounds with a hit are over-represented: about 4.8% of the library has one in this group of screens.

SMILES	ALR H2O2 inh	Mot1-301 SUMO	AI-2 QS mod	HIF act	Mot1 SUMO dose
CCc1ccc(NC(=O)CCS(=O)(=O)c2cccc3nsnc23)cc1	n	n	n	n	x
c1ccc2c(Nc3nc4c(s3)CCCC4)cccc2c1	x	n	n	n	x
O=C(Nc1ccccc1Oc1ccsc1C(=O)O)c1ccccc1F	x	n	n	n	x
COc1ccc(CCNC(=O)Cn2nnc(-c3ccc(N4CCOCC4)cc3)n2)cc1OC	n	710	n	n	n
O=C(Oc1ccc2c(c1)OCO2)c1cccs1	n	478	n	n	n
Cc1ccc(C)c(NC(=O)COC(=O)c2ccc3c(c2)OCO3)c1	n	975	n	n	n
Cc1ccc(-n2c(-c3ccco3)nc3c(cnn3-c3ccc(C)cc3)c2=O)cc1	n	734	n	n	n
Oc1ccc(-c2csc(Nc3ncccn3)n2)cc1	n	n	n	n	x
COc1ccc2c(Cl)c(C(=O)NN3CCN(C)CC3)sc2c1	n	587	n	n	n
COc1ccc(S(=O)(=O)/N=C2/NC(=O)/C(=C\c3ccco3)S2)cc1	n	n	n	n	x
COc1ccc(CCNc2nc(-c3ccc(F)cc3)c(CC(=O)O)s2)cc1OC	n	n	n	n	x
CCOC(=O)C1=C(N)OC2=C(C(=O)CCC2)C1c1ccccc1OC (configuration not stated)	n	n	n	n	x
COc1ccc2c(c1)[C@H]1[C@H](CO2)[C@H](c2ccccc2)[C@]2(C)C(=O)Nc3ccc(F)cc3C(=O)N12	n	903.6	x	x	n
CCc1ccc(CNC(=O)c2ccc(OC3CCN(C(=O)COC)CC3)cc2)nc1	n	n	n	n	x
O=C(O)c1ccc(CNC(=O)c2ccccc2NC(=O)c2ccc([N+](=O)[O-])cc2)cc1	n	713	n	n	n
CC(C)(C)c1ccc(-c2nc(C=O)c3ccccn23)cc1	n	412	n	n	n
Cc1ccc(NS(=O)(=O)c2csc(C(N)=O)c2)cc1C	n	369	n	n	n
COc1ccc(C(=O)CC(=O)C(=O)Nc2ccc(C)c(Cl)c2)cc1	n	918	n	n	n
Cc1ccc(S(=O)(=O)NCC(C)n2cncn2)cc1 (configuration not stated)	n	533	n	n	n
CCC(CC)NC(=O)c1oc2ccccc2c1COc1ccccc1	n	518	n	n	n
CCCN1C(=O)c2ccc(C(=O)Nc3cc(C)ccc3O)cc2C1=O	n	n	n	n	x
COc1ccc(C(=O)NC2CC2)cc1OC1CCN(Cc2ccc(NC(C)=O)cc2)CC1	x	x	n	n	x
CCN(CC)S(=O)(=O)c1ccc(N2CCN(C)CC2)c(NC(=O)COc2ccc(F)cc2Cl)c1	x	x	n	n	x
CCC1(c2ccc(F)cc2)NC(=O)N(CC(=O)c2cc(C)n(C3CC3)c2C)C1=O (configuration not stated)	x	n	n	n	x
O=C(N/N=C\c1cn(-c2ccccc2)nc1-c1ccccc1)c1ccc(Br)o1	n	+	n	n	n
SMILES	ALR H2O2 inh	Mot1-301 SUMO	AI-2 QS mod	HIF act	Mot1 SUMO dose
Cc1ccnc(NC(=O)c2ccc(Br)s2)c1	n	618	n	n	n
Cc1ccc2nc(NC(=O)C3CCN(S(=O)(=O)c4cccnc4)CC3)sc2c1	n	775	n	n	n
Nc1nnc(COc2ccc(Br)cc2Br)s1	n	+	n	x	n
COc1ccc(CCNC(=O)CN2C(=O)COc3ccc(S(=O)(=O)N4CCOCC4)cc32)cc1OC	n	n	n	n	x
COc1ccc(CNC(=O)c2cc(=O)c3cc(C)cc(C)c3o2)cc1	n	+	n	n	n
CC(C)COc1ccc(C(=O)Nc2ccc([N+](=O)[O-])cc2)cc1	n	691	n	15	n
COCCNc1nnc(SCC(=O)NC(=O)c2ccccc2OC)s1	n	n	n	n	x
CC(C)C(CC(=O)NCc1ccco1)c1ccco1 (configuration not stated)	n	646	n	n	n
CCOC(=O)C1CCN(Cc2ccc(OCc3ccccc3)cc2)CC1	n	555	n	n	n
COc1cccc(NC(=O)CN(C)S(=O)(=O)c2ccc3[nH]c(=O)oc3c2)c1	n	n	n	n	x
N#CC1(NC(=O)CSc2nnc3n2CCCCC3)CCCCC1	n	n	x	x	x
COc1ccc(NC(=O)COC(=O)C2CCN(S(=O)(=O)c3ccccc3)CC2)cc1Cl	n	n	n	n	x
CC/C(=N\Nc1ccc([N+](=O)[O-])cc1)c1ccccc1	n	415	n	n	n
CCCCOc1ccccc1C1NC(=O)NC(C)=C1C(=O)OCCOCC (configuration not stated)	n	n	n	n	x
Cc1cc(N2CCOCC2)nc2ccc(NC(=O)CCC(=O)N3CCN(c4cccc(C(F)(F)F)c4)CC3)cc12	n	n	n	n	x
Cc1nnc(SCC(=O)Nc2nccs2)n1C(C)C	n	n	n	n	x
CC(=O)Nc1ccc(-n2c(C)ccc2-c2ccccc2)cc1	n	n	n	n	x
Cc1ccc(-c2csc3ncn(CC(=O)N4CCOCC4)c(=O)c23)cc1	n	362	n	n	n
CCN(C(=O)COC(=O)c1cccnc1SC)c1c(N)n(Cc2ccccc2)c(=O)[nH]c1=O	n	n	x	x	x
Cc1cccc(C(=O)NCC(=O)NC2CCC(C)CC2)c1 (configuration not stated)	n	n	n	n	x
O=C(CN1CCN(c2nc(-c3ccccc3)cs2)CC1)NNC(=O)c1ccc(Br)cc1	n	656	n	n	n
CCOc1ccc(NC(=O)CN(C)C(=O)/C=C/c2ccco2)cc1OCC	n	n	x	x	x
Cc1ccccc1CSc1nsc(N)n1	n	n	n	n	x
CCC(NC(=O)c1ccccc1NC(=O)c1ccco1)C(=O)NC1CCCCC1 (configuration not stated)	n	381	n	n	n
CN(C)S(=O)(=O)c1cccc(NC(=O)c2cccc(S(=O)(=O)N3CCCCC3)c2)c1	x	n	n	n	x
O=C(O)CC(NC(=O)c1ccc2c(c1)OCO2)c1cccc([N+](=O)[O-])c1 (configuration not stated)	n	+	n	n	n
CCOC(=O)CNC(=O)c1cccnc1	n	+	n	n	n
O=S(=O)(NCC1CCCN(Cc2ccccc2O)C1)c1cccc2cccnc12 (configuration not stated)	n	384	n	n	n
CCC(C)N(C(=O)COC(=O)c1ccccc1SCC(=O)N1CCCC1)C1CCS(=O)(=O)C1 (configuration not stated)	n	n	n	n	x
